Screens deposited in PubChem by National Center for Advancing Translational Sciences (NCATS).
D2 PAM-1 = Beta-Arrestin HTS for Positive Allosteric Modulators of the Human D2 Dopamine Receptor: Potentiators; 360,000 tested, 0.23% active; AID 624464, 2012; DiscoveRx D2 beta-arrestin cells, luminescence, 90 min; 100% = 57 uM dopamine signal; potentiation, % (no concentration beside the values); D(2) dopamine receptor (Homo sapiens), P14416; in the data active = potentiation above about 50%; inconclusive = mostly about 30% to 49%
Target sequence (P14416 whole entry, looked up): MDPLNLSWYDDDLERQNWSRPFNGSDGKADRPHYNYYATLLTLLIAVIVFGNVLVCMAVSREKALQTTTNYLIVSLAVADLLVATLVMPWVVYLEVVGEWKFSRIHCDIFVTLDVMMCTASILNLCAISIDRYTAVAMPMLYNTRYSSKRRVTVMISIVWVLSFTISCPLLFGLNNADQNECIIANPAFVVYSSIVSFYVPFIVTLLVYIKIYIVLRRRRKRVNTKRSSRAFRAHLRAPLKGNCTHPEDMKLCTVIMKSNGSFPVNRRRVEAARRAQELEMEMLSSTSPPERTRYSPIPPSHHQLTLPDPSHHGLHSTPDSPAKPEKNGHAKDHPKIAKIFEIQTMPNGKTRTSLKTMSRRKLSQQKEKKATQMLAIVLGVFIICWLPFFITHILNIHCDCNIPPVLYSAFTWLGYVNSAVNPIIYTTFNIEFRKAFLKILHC
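D2 cells co-treated with compound plus 50 nM dopamine (EC20) for 90 min at 37 deg C to detect potentiation. Beta-arrestin recruitment was read as enzyme-fragment luminescence after 1 h at ambient temperature. Full response was set by 57 uM dopamine.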
D2 ag-1 = Beta-Arrestin HTS for Positive Allosteric Modulators of the Human D2 Dopamine Receptor: Agonists | AID 624465, 2012 | 360,000 tested, 0.084% active | D(2) dopamine receptor (Homo sapiens), P14416 | activation, % (concentration not given with the values) | DiscoveRx PathHunter D2 beta-arrestin, luminescence, 90 min; 100% = 57 uM dopamine signal; in the data active = activation above about 40%; inconclusive = between about 15% and that limit
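Agonist mode: compounds alone added to overnight-plated D2 PathHunter cells for 90 min at 37 C, with 57 uM final dopamine (EC100) defining full response. Beta-arrestin recruitment detected by chemiluminescent reagent, read after 1 h at ambient temperature.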
D2 ag-2 = HTS Assay for Allosteric Agonists of the Human D2 Dopamine Receptor: Primary Screen for Agonists. 340,000 tested, 0.53% active. activation, % at 2 µM. AID 485358, 2010. HEK293 T-REx D2 cells, calcium flux agonist mode. D(2) dopamine receptor (Homo sapiens), P14416;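 active = activation over 3 SD above normal in the single-dose calcium agonist read, cut at about 30% in these data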
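Agonism is scored from calcium flux in a force-coupled, inducible HEK293 cell line expressing D2, read kinetically for 180 s after compound addition against dopamine controls.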
D2 antag = HTS Assay for Allosteric Antagonists of the Human D2 Dopamine Receptor: Primary Screen for Antagonists | HEK293 TREx D2 cells, calcium flux, dopamine EC80 | AID 485344, 2010 | inhibition, % at 10 µM | D(2) dopamine receptor (Homo sapiens), P14416 | 340,000 tested, 2% active; in the data active = inhibition above about 30%; inactive = below that, where a call was filed
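Tetracycline-induced HEK293 T-REx cells expressing D2 force-coupled to calcium signalling were dye-loaded, exposed to compound for 180 s, then challenged with an EC80 of dopamine; calcium flux was followed kinetically for a further 180 s.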
D2 PAM-2 = HTS Assay for Positive Allosteric Modulators of the Human D2 Dopamine Receptor: Primary Screen for Potentiators; D(2) dopamine receptor (Homo sapiens), P14416; HEK293 T-REx D2, calcium flux, EC20 dopamine potentiation; potentiation, % at 10 µM; 340,000 tested, 0.34% active; AID 485347, 2010;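 active = potentiation over 3 SD above the plate norm, cut at about 30% in these data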
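Potentiation of an EC20 dopamine calcium response measured kinetically over 180 s, after a preceding 180 s compound-only read flagging agonists. Cells: inducible Hek293 Trex D2 line, 4000/well, cultured overnight at 30 C before dye loading.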
Large screens that a line does not name were inactive. Compounds with a hit are over-represented: about 2.4% of the library has one in this group of screens.

Cc1ccc(CNC(=O)c2ccc(Cn3c(=O)c4ccccc4n(CC(=O)Nc4ccc(C)cc4C)c3=O)cc2)cc1	none (no result: D2 PAM-1, D2 ag-1, D2 antag)
Cc1oc(-c2ccccc2F)nc1CN1CCC(C(=O)NCCC2=CCCCC2)CC1	D2 antag 31.8
Cc1cccc(CN2CCC(CNC(=O)Cn3ncc4c([nH]c5ccc(C)cc54)c3=O)CC2)c1	none (no result: D2 PAM-1, D2 ag-1, D2 antag)
CN(c1cccc(NS(=O)(=O)c2cccs2)c1)S(C)(=O)=O	D2 PAM-2 30.4
COc1cc(C(=O)NCCC2=CCCCC2)ccc1OCc1c(C)noc1C	D2 antag 31.6
CCN(CC)S(=O)(=O)c1ccc(C)c(NC(=O)CN(C)C)c1	none
CCOC(=O)C1=C(C)N(CCCCCC(=O)O)C(=O)NC1c1cccc([N+](=O)[O-])c1 (stereo not given)	none
COc1ccc(S(=O)(=O)N2CCCCCC2)cc1C(=O)N1CCCCC1	none
O=c1c(N2CCc3ccccc3C2)csc2ccc(Cl)cc12	none (no result: D2 PAM-1, D2 ag-1, D2 antag)
CCOc1ccc(NC(=O)NCCN2CCN(c3cccc(C)c3C)CC2)cc1	none
CC(C)(C)OC(=O)N1CCC(c2c(C(=O)Nc3ccc4c(c3)OCCO4)cnn2-c2ccc(F)cc2)CC1	none (no result: D2 PAM-1, D2 ag-1, D2 antag)
Cc1ccc(C(=O)C2CCN(CC(=O)N3CCN(c4ccc(F)cc4)CC3)CC2)cc1	D2 antag 51
COc1cccc(CNC(=O)CCc2c(C)nc3c(c(C)nn3-c3ccc(C)c(C)c3)c2C)c1	none (no result: D2 PAM-1, D2 ag-1, D2 antag)
CCCCNC(=O)c1c(C)oc2ncn(CC(C)C)c(=O)c12	none (no result: D2 PAM-1, D2 ag-1, D2 antag)
CCOC(=O)Cn1ncc(-c2ccccc2)c1N	D2 antag 57
CCOC(=O)C(C)(C)Sc1nc2c(cnn2-c2ccc(C)cc2)c(=O)[nH]1	D2 antag 48
CC1CC(C)(C)NC(=S)N1CCC(=O)NCCc1ccc(Cl)cc1 (stereo not given)	D2 antag 35
CC1(C(=O)NC2CCCCC2)Cc2ccccc2C(=O)N1Cc1ccccc1Cl (stereo not given)	none (no result: D2 PAM-1, D2 ag-1, D2 antag)
CC1Cc2ccccc2N1C(=O)COC(=O)c1ccc([N+](=O)[O-])o1 (stereo not given)	D2 PAM-1 58 (no result: D2 ag-2, D2 antag, D2 PAM-2)
COc1cccc(OC)c1OCCOCCN1CCN(C)CC1	D2 antag 68.4
O=C(CCc1nc(-c2ccccc2)no1)Nc1cccnc1	D2 antag 58
CCOC(=O)CNC(=O)Cn1cnc2sc(C)c(S(=O)(=O)N3CCOCC3)c2c1=O	none
Cc1ccsc1/C=N/NC(=O)c1ccc2ccccc2c1	D2 antag 41
NS(=O)(=O)c1ccc(N2CCN(C(=O)C3COc4ccccc4O3)CC2)nc1 (stereo not given)	D2 antag 35
CCc1ccc(NC(=O)C2CCN(C(=O)N3CC(CC)Oc4ccccc43)CC2)cc1 (stereo not given)	none (no result: D2 PAM-1, D2 ag-1, D2 antag)
COc1ccc(CCNC(=O)CSC2=NS(=O)(=O)c3cc(Cl)ccc3N2)cc1OC	none
CC(C)(C)CC(=O)Nc1nnc(CCc2ccccc2)s1	none
O=C(CN1CCN(c2ccccc2O)CC1)NC(c1ccccc1)c1ccccc1	D2 antag 64
CN(C)/C=N/c1ncc(C(=O)c2ccc(Cl)cc2)s1	D2 antag 57
CN(C(=O)COc1ccc(Br)cc1Cl)C1CCCCC1	none
N#C/C(=C\c1ccc(N2CCOCC2)o1)C(=O)NCCc1ccccc1	D2 antag 46
Cc1ccc(NC(=O)c2ccc3c(c2)OCCO3)cc1S(=O)(=O)Nc1cccc(Cl)c1	D2 antag 31.3
Cc1ccc(C(=O)Nc2cccc(C(=O)N/N=C/c3ccc(F)cc3)c2)cc1	D2 antag 31.3
Cc1ccc(C)c(CN2C(=O)c3ccccc3S(=O)(=O)c3ccc(C(=O)N4CCc5ccccc54)cc32)c1	none (no result: D2 PAM-1, D2 ag-1, D2 antag)
O=C(CN1CCN(C(=O)c2ccco2)CC1)NCc1ccc(Cl)cc1	D2 antag 32
FC(F)(F)c1ccccc1NC(=S)NC1CCN(Cc2ccccc2)CC1	D2 antag 115
O=[N+]([O-])c1ccc(S(=O)(=O)N2CCC3(CC2)OCCN3S(=O)(=O)c2cccs2)cc1	D2 PAM-1 72
COc1ccc(Oc2ncnc3sccc23)cc1	none
O=C(Nc1cccc(S(=O)(=O)N2CCOCC2)c1)C(c1ccccc1)N1CCCCC1 (stereo not given)	none (no result: D2 ag-2, D2 antag, D2 PAM-2)
COc1ccc(-c2cc(C(C)=O)c(C)n2CCC(=O)Nc2cc(Cl)ccc2C)cc1	none (no result: D2 PAM-1, D2 ag-1, D2 antag)
CCC(C)(C)n1nnnc1C(c1ccccn1)N1CCCCC1 (stereo not given)	D2 antag 52
CC(CN1CCC(O)CC1)c1ccccc1 (stereo not given)	none
O/C(=C\c1nc2ccccc2[nH]1)c1cccs1	none
COc1ccc(NC(=O)c2cc(S(=O)(=O)N3CCCC3)oc2C)cc1	D2 PAM-2 31
c1ccc(Nc2ccccc2Nc2ccccn2)nc1	D2 antag 34
Cc1cc(C)c(C)c(OCCNCc2ccccc2)c1	D2 antag 75
CC(C)CN(C(=O)Cn1nnc(-c2ccc(Cl)cc2)n1)C1CCS(=O)(=O)C1 (stereo not given)	none (no result: D2 ag-2, D2 antag, D2 PAM-2)
CNC(=O)NC(=O)CN1C(=O)NC2(CCOc3ccccc32)C1=O (stereo not given)	D2 antag 31
Cc1ccc2cccc(NC(=O)c3ccc(-c4ccc(Cl)cc4Cl)o3)c2n1	none (no result: D2 PAM-1, D2 ag-1, D2 antag)
CCOc1ccc(NC(=O)c2ccc3c(c2)OCCO3)cc1S(=O)(=O)N(CC)CC	D2 antag 31.9
Cc1ccc(-c2ccc(CCC(=O)O)n2-c2cccc(C)c2C)cc1	none (no result: D2 PAM-1, D2 ag-1, D2 antag)
Cc1ccccc1C(=O)Nc1nc2nc(C)c(C)c(=O)n2[nH]1	none (no result: D2 PAM-1, D2 ag-1, D2 antag)
CC1CCCN(CCCOc2ccc(Br)cc2Cl)C1 (stereo not given)	D2 antag 36.5
CC(C)C1C(=O)Nc2ccc(S(=O)(=O)NCCc3ccc(Cl)cc3)cc21 (stereo not given)	none (no result: D2 PAM-1, D2 ag-1, D2 antag)
CC(C)=CCN1CCN(CCC2=C(C)CCCC2(C)C)CC1CCO (stereo not given)	D2 antag 60.9
COc1ccc(C=NNc2nc3ccccc3s2)cc1	none (no result: D2 ag-2, D2 antag, D2 PAM-2)
CCc1c(C)nc2nncn2c1Nc1ccc(Cl)cc1	none (no result: D2 PAM-1, D2 ag-1, D2 antag)
Cc1nnc(SC(C)C(=O)NCC2CCCO2)s1 (stereo not given)	D2 antag 31.1
C=CCn1c(SCc2ccc(C(=O)NCCO)cc2)nc2sc(C)c(C)c2c1=O	D2 PAM-2 31
Nc1cc(N)cc(-c2nc3ccccc3[nH]2)c1	D2 PAM-1 53
COc1ccccc1CNCC(=O)NCc1ccc(C)cc1	D2 antag 52
